# Results reported in the supplement of paper PMC11417369.
# Whole data set: some 25,000 sequences, median “ln(normalized median fluorescence intensity)” near 7.1, cut for the highest 2% near 10. The sample as a whole holds a higher share of the highest values than the screen did.
# Test system: PfSIP2 AP2 domain 1 (GST-tagged)
# Assay: gcPBM binding intensity (ln(normalized median fluorescence intensity)); higher = stronger DNA binding
# In short: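 The highest Masliner-normalised natural-log median intensity across replicate spots of either probe orientation is reported as binding intensity. GST-tagged P. falciparum DNA-binding domains expressed in E. coli were applied for 1 h to an Agilent 4 × 180k array of primer-extended double-stranded 36-bp intergenic genomic probes plus negative controls, and bound protein was detected with Alexa488 anti-GST antibody and scanned at 488 nm.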
row,Sequence,gcPBM binding intensity (ln)
1,ACAAATTGTTAAAGGTGTACAATACATATATAAGAA [XGTACX_site4906],7.38
2,CATATATATTTTATATGTACATATATATTTTATATA [XGTACX_site8665],7.03
3,ATTATCAATATGAAGGTGCATTTAAATAATATTTAC,10.7
4,TTTATATAATTTTTTTGTACATATATATGAATACAT [XGTACX_site2316],7.11
5,AATAATAAAGTGAACACACACATATAATATATATAT [CACACA_site4143],8.41
6,CATACATACAGATATACACACATATATAATAATATA [CACACA_site5477],7.14
7,CAAAAGGATAGGCACACACACACACCCATATATATA [CACACA_site2199],7.55
8,ATGCGTTAATCTATATATATTATGTATAGATTTTCA [CACACA_negctrl_site1650],6.81
9,AGGATAACATACAAAAGTACATAAAACTAAAAAAAC [XGTACX_site26],7.32
10,TTTAAAAAATAATATTGTACTATTCTCCCAATTTCT [XGTACX_site7079],6.57
11,ATATAAAATCAACAAAAAAAAAAAATATATATATAT [XGTACX_negctrl_site251],9.03
12,GATTCATCTAAACACCGTACATATTATATATATATA [XGTACX_site6030],9.22
13,TAACAAAACCTTATATGTACACACATATACATCACA [XGTACX_site6772],7.16
14,CATTAATAACAAAGTTGTACAAGATAATATTATATG [XGTACX_site6832],7.26
15,ACATAATAAAAATGACGTACAATTTTTTTTTTTCAT [XGTACX_site8340],7.01
16,TATATATTATACACGTGTACACATTATAACAATATA [XGTACX_site7799],7.4
17,AAACAAAAAATATATACACACTAAACATAAAAAAAA [CACACA_site4185],6.86
18,GTTGTGTAATTCGTAACACACATAAAATATATATAA [CACACA_site6059],6.97
19,TCGTGAATGATTTAAGTACACACCGGTATTTATTCA [CACACA_site1564],6.74
20,GTGTATTTTCTGCGCACACACATGCAAAAAGAAATA [CACACA_site1148],8.26
21,TCTTTTCTCGGAAGGGTGCAAGGAATTAATGAAATA [GTGCAC_site9706],11.1
22,ATATTATATTATTAATGTACATATATATAATTTTAA [XGTACX_site4974],7.05
23,TGCTTATATATACGTGCACACATATATATAAGATAT [CACACA_site8516],9.74
24,TGTAGAAATGGGTGCACACACATATATAATATATAT [CACACA_site2507],12.3
25,GTTACTGCATACATAACACACATATTCAAAACCCAT [CACACA_site5856],7.13

row,Sequence,gcPBM binding intensity (ln)
1,AAATAAAAGATATTTTTACACACTTTTGATGAGATC [CACACA_site9000],6.75
2,TATAATATTTGGTGCACACAAATTAACAACTGTTTA [CACACA_site3742],11.7
3,TTATTTATTTATTCATGTACGTGTATTTTTTAAAAA [XGTACX_site7915],7.28
4,AGATCATAATATTATACACACATTATGTATATGTAA [CACACA_site1490],6.84
5,GAACAAATTAAATAGGTGCATTAACATGTTCTATTT [GTGCAC_site9729],10.4
6,ATATATTTTTATGTAGTGCATTTAAATAATAAATGC,8.42
7,TAAATTATAATATGCACACAAAATGTTATATTAAAA [CACACA_site376],7.01
8,TTTTCATATTATAGTGCACACAAAAATATATATATG [CACACA_site8929],10.8
9,ATTTTTTTCTTAGGAGTGCACTTATATTTATTTTAT,11.2
10,GTTCTAAATATTATTGCATGTTGCACGTTTCTCTGT [TGCATGCA_site159],7.65
11,ATATGAAACATGAAGGTGCATAATGTGTATATTTAT,10.8
12,TTATATAAAGAATGTACACACAGAAATGCACAGACA [CACACA_site5288],8.26
13,TGCCCTTTGGTTATAACACACATGCACCCGTAAATA [CACACA_site3842],11.9
14,TTATATAAAGAATGTACACACAGAAATGCACCCACA [CACACA_site2282],12.2
15,TTTAATTGATAATGAAGACAATTATATGCATCCAAA [TGCATGCA_negctrl_site138],6.79
16,ATAATAAAAAAAATTAGTACATATATAAATATAAAT [XGTACX_site1937],6.85
17,ACTTTTTTTTTGTGTGTGCACTCGATTATATACATA [GTGCAC_site9846],10.3
18,AATTTAATATAATGCACACATAAAAAAAAATTCAAA [CACACA_site2062],7.16
19,GATATATAAACATATACACACAAAAACATATTTATA [CACACA_site6734],6.98
20,AATACAATTTTTAACACACACACAATAATACAGATA [CACACA_site4823],7.17
21,AACTGTAAAAAATATAAACACACATAGAAATATATA [CACACA_site8002],7.01
22,TATTATATATATGCACGTACAAAAATAATAAAGGTA [XGTACX_site3506],7.71
23,TAAAAATAATTTGCATGTACATAGGTCGATGTATTT [XGTACX_site1357],7.08
24,CATCTCATATTTTGAAGTACTAAGAAAAGATATAAA [XGTACX_site6867],7.07
